Source: PubChem
NPR1 antag: Natriuretic polypeptide receptor (hNpr1) antagonism - Primary qHTS. Atrial natriuretic peptide receptor 1 (Homo sapiens), P16066. 76,000 compounds, 1.6% hits. HEK293 hNpr1 GloSensor cGMP, ANP-stimulated luminescence. Potency, µM (highest dose often 46.3 µM), usual class: inhibitors; calls by dose curve; note: nearly all actives have a fitted effect of over 60% in size
Target sequence (P16066 whole entry, looked up): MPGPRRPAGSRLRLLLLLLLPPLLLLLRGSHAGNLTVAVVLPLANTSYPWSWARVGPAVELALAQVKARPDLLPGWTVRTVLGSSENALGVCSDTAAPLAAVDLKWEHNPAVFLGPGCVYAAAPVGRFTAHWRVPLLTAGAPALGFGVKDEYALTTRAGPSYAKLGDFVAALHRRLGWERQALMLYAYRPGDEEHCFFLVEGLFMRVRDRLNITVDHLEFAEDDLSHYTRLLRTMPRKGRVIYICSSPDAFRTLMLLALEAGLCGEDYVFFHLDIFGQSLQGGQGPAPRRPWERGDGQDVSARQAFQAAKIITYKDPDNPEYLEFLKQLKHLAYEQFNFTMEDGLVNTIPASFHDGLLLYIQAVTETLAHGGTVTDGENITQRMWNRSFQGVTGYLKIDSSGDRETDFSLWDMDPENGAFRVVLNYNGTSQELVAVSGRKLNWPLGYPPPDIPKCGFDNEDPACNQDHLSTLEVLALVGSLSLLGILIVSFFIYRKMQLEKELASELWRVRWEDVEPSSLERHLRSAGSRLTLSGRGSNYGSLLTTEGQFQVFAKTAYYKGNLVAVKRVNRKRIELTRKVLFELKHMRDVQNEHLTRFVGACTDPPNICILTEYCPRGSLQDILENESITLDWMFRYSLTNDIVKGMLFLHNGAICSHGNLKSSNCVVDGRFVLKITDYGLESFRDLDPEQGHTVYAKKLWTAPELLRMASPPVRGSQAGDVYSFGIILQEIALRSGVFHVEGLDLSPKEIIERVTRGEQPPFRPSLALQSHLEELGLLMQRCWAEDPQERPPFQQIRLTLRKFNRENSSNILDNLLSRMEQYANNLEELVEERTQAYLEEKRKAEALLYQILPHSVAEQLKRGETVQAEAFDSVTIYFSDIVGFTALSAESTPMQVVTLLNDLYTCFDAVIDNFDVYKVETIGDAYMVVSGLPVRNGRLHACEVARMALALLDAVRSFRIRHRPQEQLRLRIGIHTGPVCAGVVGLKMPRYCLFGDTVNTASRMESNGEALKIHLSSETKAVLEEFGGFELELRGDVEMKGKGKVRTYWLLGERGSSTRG
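HEK293 cells stably expressing human Npr1 and cGMP GloSensor pGS-40F, loaded 2 h with 2% GloSensor reagent, given compound 30 min at room temperature. Luminescence read before and 20 min after 0.1 nM hNppA.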
SNCA expr inhib: Primary qHTS assay for inhibitors of alpha-synuclein gene (SNCA) expression | HEK-293 SNCA-luciferase knock-in, luminescence, 24 h | Potency, µM (titrated, usually from 57.2 µM), actives largely listed as inhibitors | 140,000 compounds, 0.17% hits; note: nearly all actives have a fitted effect of over 45% in size
SNCA viab count: GF-AFC viability counterscreen for inhibitors of alpha-synuclein gene (SNCA) expression | HEK-293-SNCA-luc viability, GF-AFC fluorescence, 24 h | Potency, µM (titrated, usually from 57.1 µM), actives largely listed as cytotoxic | 150,000 compounds, 0.12% hits | AID 1671193, 2021; note: nearly all actives have a fitted effect of over 30% in size
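Cytotoxicity counterscreen: after 24 h compound treatment of genome-edited SNCA-luciferase HEK-293 cells, live-cell protease substrate GF-AFC read by fluorescence after 30 min; activity scaled between DMSO (0%) and medium-only (-100%), curves Hill-fitted.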
Luciferase inh: Firefly luciferase inhibition profiling of diverse chemical library using quantitative high-throughput screening. Potency, µM (titrated, usually from 115 µM), most hits filed as inhibitors. purified P. pyralis luciferase, luminescence, biochemical. 76,000 compounds, 2.5% hits; note: nearly all actives have a fitted effect of over 65% in size
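FLuc 10nM, D-luciferin 10uM, ATP 10uM, Mg acetate 10mM, Tris acetate pH 7.5, Tween/BSA; cpd qHTS; enzyme added last; CCD luminescence.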
3T3 cytotox: Cytotoxic Profiling in NIH 3T3 Cell Line of Diverse Libraries Using Quantitative High-Throughput Screening; NIH 3T3 viability, CellTiter-Glo ATP luminescence, 48-72 h; Potency, µM (doses to about 96.7 µM), most hits filed as inhibitors; 94,000 compounds, 4.3% hits; AID 1345082, 2018; note: nearly all actives have a fitted effect of over 55% in size
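Cytotoxicity is measured as loss of cellular ATP: NIH 3T3 cells (400/well) are exposed to compound for 48 or 72 hr at 37 °C, then CellTiter-Glo luminescence is imaged after 10 min at room temperature.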
HEK293 tox: Cytotoxic Profiling in HEK 293 Cell Line of Diverse Libraries Using Quantitative High-Throughput Screening. Potency, µM (highest dose often 115 µM), hits mostly inhibitors. HEK 293 viability, ATP luminescence (CellTiter-Glo), 48-72 h. 94,000 compounds, 6.6% hits; note: nearly all actives have a fitted effect of over 60% in size
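Luminescence from cellular ATP, measured with CellTiter-Glo, indicates HEK 293 viability. Cells plated at 250 cells/well are treated with compound for 48 or 72 hr at 37 degree Celsius before reagent addition.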
Large screens that a line does not name were inactive; ! = not active in a repeat. Rows were chosen to be rich in hits. Some 7.4% of all compounds tested hit in one or more screens of this group. Unless noted, calls come from the whole dose curve; as a rule, active = well fitted curve in the direction sought with a large enough effect; inconclusive = small, poorly fitted or top-dose-only effect, or another doubt; inactive = no such curve, though single readings can be large; an effect the other way counts as inactive or inconclusive.

Cc1cc(Cl)ccc1NC(=O)c1cnc(-c2ccccc2)nc1-c1ccncc1	NPR1 antag inconclusive, 3T3 cytotox 20µM, HEK293 tox 45µM
Cc1ccc(OCCC2CCN(C(=O)C(C)C)C2)cc1 (stereo not given)	NPR1 antag inconclusive, Luciferase inh inconclusive, 3T3 cytotox inconclusive, HEK293 tox inconclusive
CCCN(CC1CCOC1)S(=O)(=O)c1cccc(F)c1 (stereo not given)	none
COCCN1C(=O)[C@@H]2C[C@@H](CN2Cc2cnc3ccccc3c2)Oc2ccccc21	3T3 cytotox 100µM, HEK293 tox inconclusive
COc1ccc(C(=O)NC2CCN(c3cc(-c4ccc(F)cc4)[nH]n3)CC2)cc1	HEK293 tox inconclusive
Cc1ccc(S(=O)(=O)N2CCCC(Cn3c(C)nc4cccnc43)C2)c(C)c1 (stereo not given)	NPR1 antag inconclusive, 3T3 cytotox inconclusive, HEK293 tox inconclusive
O=C(Cn1ncc2ccccc2c1=O)NC1CCCc2c1[nH]c1ccccc21 (stereo not given)	none
COCCCn1c(=O)c(C(=O)NCc2ccc(F)cc2)nc2cccnc21	none (no result: NPR1 antag, Luciferase inh)
Cc1nn(CCC(=O)N[C@H]2CC[C@H]2NC2CCCCC2)c(C)c1C	3T3 cytotox inconclusive
CN1CCC(NC(=O)Cc2c[nH]c3ncc(-c4ccccc4)cc23)CC1	3T3 cytotox inconclusive, HEK293 tox inconclusive
Cn1ccc2c(C(=O)NCc3cccnc3)nc(-c3cccc(N4CCOCC4)c3)cc21	3T3 cytotox inconclusive, HEK293 tox inconclusive
Cc1ccc(-c2nn(-c3cccc(F)c3)cc2CN(C)CCO)o1	Luciferase inh inconclusive
COc1ccc(-c2noc([C@@H]3C[C@H](NCc4ccc(N(C)C)cc4)CN3C)n2)cc1	Luciferase inh 63.1µM, 3T3 cytotox 50.1µM, HEK293 tox 35.5µM
COc1cc2c(cc1-c1c(C)noc1C)ncc1[nH]c(=O)n(C(C)c3ccccn3)c12 (stereo not given)	none (no result: NPR1 antag, SNCA expr inhib, Luciferase inh, 3T3 cytotox, HEK293 tox)
Cc1ccc(CN[C@@H]2CO[C@H](CNC(=O)c3cccs3)[C@H]2O)cc1	none
O=C(c1cscn1)N1CCCC2(CN[S+](=O)([O-])c3cccnc3O2)C1 (stereo not given)	none (no result: NPR1 antag, Luciferase inh)
O=C1CCCCCN1C1CCN(Cc2ccsc2)CC1	none
CCNc1cc(N2CCC(CCC(=O)N3CCN(c4ncccn4)CC3)CC2)ncn1	NPR1 antag inconclusive, SNCA expr inhib inconclusive, 3T3 cytotox inconclusive, HEK293 tox 50µM
O=C(Cn1cncn1)N1CCC(C2CCN(Cc3cccc(F)c3F)CC2)C1 (stereo not given)	none
Cn1ccc2c(C(=O)NCCc3cnc[nH]3)nc(-c3cnn(Cc4ccccc4)c3)cc21	3T3 cytotox 79µM, HEK293 tox inconclusive
COc1ccc(CN2C[C@H]3CN(Cc4ccc(C(F)(F)F)cc4)CCN3C2=O)cc1	NPR1 antag inconclusive, 3T3 cytotox inconclusive, HEK293 tox inconclusive
CNC(=O)[C@H]1C[C@H](Oc2ccccc2)CN1Cc1cn(C)c2ccc(OC)cc12	SNCA expr inhib inconclusive, 3T3 cytotox 32µM, HEK293 tox 28µM
O=C(Nc1ccc2c(c1)CCC2)C1CCN(C(=O)c2ncn3c2COC(c2ccc(F)cc2)C3)CC1 (stereo not given)	Luciferase inh 28µM
CCc1ncc2c(N3CC4CCC(C3)N4CC(F)(F)F)nc3ccccc3n12	3T3 cytotox inconclusive, HEK293 tox 40µM (no result: NPR1 antag, Luciferase inh)
Cc1cc(=O)n(CC(=O)NCc2cccs2)c(N(C)Cc2ccccc2)n1	3T3 cytotox inconclusive, HEK293 tox inconclusive
O=C(NC1CCN(c2cc(-c3ccc(F)cc3)[nH]n2)C1)c1ccc2[nH]ccc2c1 (stereo not given)	SNCA expr inhib inconclusive, 3T3 cytotox inconclusive, HEK293 tox inconclusive
COc1ccc(-c2noc(-c3nc(-c4cc(OC)c(OC)c(OC)c4)no3)n2)cc1	none
Cn1c(CNC(=O)C2(C)CCCCC(=O)N2)nc2ccccc21 (stereo not given)	3T3 cytotox 39.8µM, HEK293 tox 44.7µM
Cn1cc(C(=O)N2CC(Oc3ccc(-c4nc(-c5ccccc5)no4)cc3)C2)cn1	Luciferase inh inconclusive
Cn1ccnc1CNc1nccc(-c2cnn(-c3ccccc3F)c2)n1	Luciferase inh inconclusive, 3T3 cytotox inconclusive, HEK293 tox inconclusive
Cc1ccc(C(=O)N2CCc3nc(-c4ccc(Cl)cc4)nc(-c4ccccc4)c3C2)cc1	Luciferase inh inconclusive, 3T3 cytotox inconclusive, HEK293 tox 50.1µM!
Cc1ccc(NC(=O)Cn2c(-c3ccccc3)nc(C)c(CCO)c2=O)cc1Cl	SNCA expr inhib inconclusive, SNCA viab count inconclusive, 3T3 cytotox 28µM, HEK293 tox inconclusive
COCCN1CCCCCC(O)c2cc(C(=O)N3CCN(c4cccc(OC)c4)CC3)ccc21 (stereo not given)	3T3 cytotox inconclusive, HEK293 tox 40µM
O=C(NC1CCN(c2cc(-c3ccc(Cl)cc3)[nH]n2)C1)c1cccnc1 (stereo not given)	3T3 cytotox inconclusive, HEK293 tox inconclusive
O=S(=O)(N[C@H]1CO[C@H]2[C@@H]1OC[C@@H]2n1cc(CC2CCCCC2)nn1)c1cccs1	SNCA viab count inconclusive, 3T3 cytotox inconclusive, HEK293 tox 79µM
COc1ccc(C(=O)NC2CCCN(c3ccnc4ccnn34)C2)cc1 (stereo not given)	SNCA viab count inconclusive, 3T3 cytotox inconclusive, HEK293 tox 31.6µM (no result: NPR1 antag, Luciferase inh)
CC(C)CCN1CCCC2(CC(Cc3ccccc3)=NO2)C1 (stereo not given)	HEK293 tox 100µM
Cc1cc(N2CCCCC2)nc2ccc(NC(=O)c3cccc(F)c3)cc12	SNCA viab count inconclusive (no result: NPR1 antag, Luciferase inh, 3T3 cytotox, HEK293 tox)
COc1ccc(CN2CCCn3nc(C)c(-c4ccccc4C(C)C)c32)cc1O	NPR1 antag inconclusive, 3T3 cytotox 35.5µM, HEK293 tox 63.1µM
